Z-score and composite z-score data for eight compounds are collected here from PubChem BioAssay.

Active and inactive are the calls of the source. Unless noted, how the calls were made is not given here.

Assay [1] can be described thus: compound effects on lung adenocarcinoma cell viability – A549, calcein-AM fluorescence, 48 h, basal, profiling panel (AID 1162). Further: test concentration not given here. The following applies: higher = more signal.
Assay [2] can be described thus: compound effects on differentiated 3T3-L1 adipocyte viability – cell-based, 3T3-L1 adipocytes, calcein-AM fluorescence, 48 h, basal, profiling panel (AID 1163). Further: test concentration not given here. Particulars: 3T3-L1 adipocytes viability, higher = more signal.
A short description of assay [3]: compound effects on hepatocellular carcinoma cell viability – HepG2, calcein-AM fluorescence, 48 h, basal, profiling panel (AID 1164). Further: test concentration not given here. Particulars: higher = more signal.
Assay [4] in a line: compound effects on multiple myeloma cell viability – MM1S, calcein-AM fluorescence, 48 h, basal, profiling panel (AID 1165).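 Further: viability of MM1S multiple myeloma cells under basal unstimulated conditions; test concentration not given here.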 Particulars: higher = more signal.
Assay [5] can be described thus: calcein-AM signal in unstimulated myeloma cells – cell-based, calcein-AM fluorescence, 48 h, PK04 Diversity Set, profiling panel (AID 1166).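 Further: cells grown under basal conditions without added stimulus; test concentration not given here.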 Particulars: RPMI8226 myeloma viability, higher = more signal.
The nature of assay [6]: JC-1 mitochondrial signal, unstimulated HepG2 cells – cell-based, JC-1 fluorescence, 24 h, 100 nL compound, profiling panel (AID 1167). Further: test concentration not given here. Particulars: HepG2 mitochondrial potential, higher = more signal.
Assay [7] is described as follows: JC-1 mitochondrial signal, unstimulated adipocytes – cell-based, JC-1 fluorescence, 3T3-L1 adipocytes, 24 h, 100 nL compound, profiling panel (AID 1168). Further: test concentration not given here. Particulars: JC-1 mitochondrial fluorescence, higher = more signal, called active from +8 up or from −8 down.
Assay [8] in a line: JC-1 mitochondrial signal, unstimulated myeloma cells – cell-based, JC-1 fluorescence, RPMI8226, 24 h, 100 nL compound, profiling panel (AID 1169). Further: test concentration not given here. Particulars: JC-1 mitochondrial potential fluorescence, higher = more signal.
Assay [9] in a line: JC-1 mitochondrial signal, unstimulated MM1S myeloma – cell-based, JC-1 fluorescence, 24 h, 100 nL compound, profiling panel (AID 1170). Further: test concentration not given here. The following applies: MM1S mitochondrial potential, higher = more signal.
Assay [10] is described as follows: resazurin metabolic signal in A549 cells – cell-based, resazurin fluorescence, 24 h, PK04 Diversity Set, profiling panel (AID 1171). Further: test concentration not given here. The following applies: A549 viability, higher = more signal, called active from +8 up or from −8 down.
A short description of assay [11]: resazurin metabolic signal in HepG2 cells – cell-based, resazurin fluorescence, 24 h, PK04 Diversity Set, profiling panel (AID 1172). Further: test concentration not given here. Particulars: HepG2 viability, higher = more signal.
The nature of assay [12]: budding yeast growth changes without added modifier – OD600, strain BY4716, 24 h, basal condition, primary screen (AID 1173). Particulars: S. cerevisiae BY4716 growth, OD600, 24 h; higher = more signal, called active from +8 up or from −8 down.
Assay [13] is described as follows: viability profiling in MM1S myeloma cells – cell-based, resazurin fluorescence, basal, 24 h, PK04 Diversity Set, profiling panel (AID 1174). Further: test concentration not given here. Particulars: higher = more signal, called active from +8 up or from −8 down.
Assay [14] concerns the target Dihydroorotate dehydrogenase (quinone), mitochondrial (Plasmodium falciparum (isolate 3D7)) (UniProt Q08210). The assay can be described thus: inhibition of P. falciparum DHODH – biochemical, C-terminal His tag, absorbance 600 nm, primary screen (AID 1175).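 Further: recombinant parasite enzyme with a five histidine tag at its C terminus; test concentration not given here.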 The following applies: PfDHODH enzyme, DCIP absorbance 600 nm; higher = more signal, called active from +8 up or from −8 down.

Assay [15] in a line: inhibition of PAO1 biofilm formation – strain PAO1, LB-PBS medium, absorbance 600 nm, primary screen (AID 1176). Further: test concentration not given here. Particulars: P. aeruginosa PAO1 growth/biofilm, A600, 12 h; higher = more signal.
Assay [16] in a line: growth modulation of vineyard yeast isolate – strain RM11-1a, OD600, basal, 24 h, primary screen (AID 1177).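 Further: cultures grown under basal conditions with no added stressor; test concentration not given here.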 The following applies: S. cerevisiae RM11-1a growth, OD600, 24 h; higher = more signal, called active from +8 up or from −8 down.
Assay [17] is described as follows: growth of efflux-deficient E. coli DRC39 – strain DRC39, OD650, 24 h, E. coli filamentation inducers, primary screen (AID 1178).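 Further: growth measured as culture turbidity by optical density at 650 nm; test concentration not given here.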 Particulars: E. coli DRC39 acrAB, higher = more signal, called active from +8 up or from −8 down.
The nature of assay [18]: growth of efflux-deficient E. coli DRC39 – strain DRC39, OD650, 48 h, E. coli filamentation inducers, primary screen (AID 1179).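 Further: screen aims at cell division blockers that make cells filament.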 The following applies: E. coli DRC39 delta-acrAB growth, higher = more signal, called active from +8 up or from −8 down.
A short description of assay [19]: viability profiling in RPMI8226 myeloma cells – cell-based, resazurin fluorescence, basal, 24 h, PK04 Diversity Set, profiling panel (AID 1180).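 Further: RPMI8826 multiple myeloma cell line at 5000 cells per well; test concentration not given here.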 The following applies: higher = more signal.
The target in assay [20] is E3 ubiquitin-protein ligase XIAP (Homo sapiens) (UniProt P98170). The assay can be described thus: small molecules binding XIAP protein – biophysical, small-molecule microarray, fluorescence 635 nm, primary screen (AID 1181).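 Further: score merges 667 nm emission and signal to noise over triplicate slides.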 Particulars: higher = more signal.
E3 ubiquitin-protein ligase XIAP (Homo sapiens), sequence (P98170 whole entry, looked up): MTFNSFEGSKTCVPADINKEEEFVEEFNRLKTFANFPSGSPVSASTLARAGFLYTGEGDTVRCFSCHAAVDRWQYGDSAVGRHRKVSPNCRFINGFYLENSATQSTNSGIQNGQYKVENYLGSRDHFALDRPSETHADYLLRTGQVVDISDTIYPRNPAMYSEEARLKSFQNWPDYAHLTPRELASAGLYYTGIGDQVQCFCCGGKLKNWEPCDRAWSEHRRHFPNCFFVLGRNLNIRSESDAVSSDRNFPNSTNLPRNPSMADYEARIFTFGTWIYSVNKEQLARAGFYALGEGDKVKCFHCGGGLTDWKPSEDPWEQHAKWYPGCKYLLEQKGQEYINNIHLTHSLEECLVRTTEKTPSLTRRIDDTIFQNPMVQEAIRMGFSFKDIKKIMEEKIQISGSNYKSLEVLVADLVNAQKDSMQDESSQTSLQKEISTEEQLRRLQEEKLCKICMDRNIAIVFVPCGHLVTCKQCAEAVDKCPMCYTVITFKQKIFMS

Dihydroorotate dehydrogenase (quinone), mitochondrial (Plasmodium falciparum (isolate 3D7)), sequence (Q08210 whole entry, looked up): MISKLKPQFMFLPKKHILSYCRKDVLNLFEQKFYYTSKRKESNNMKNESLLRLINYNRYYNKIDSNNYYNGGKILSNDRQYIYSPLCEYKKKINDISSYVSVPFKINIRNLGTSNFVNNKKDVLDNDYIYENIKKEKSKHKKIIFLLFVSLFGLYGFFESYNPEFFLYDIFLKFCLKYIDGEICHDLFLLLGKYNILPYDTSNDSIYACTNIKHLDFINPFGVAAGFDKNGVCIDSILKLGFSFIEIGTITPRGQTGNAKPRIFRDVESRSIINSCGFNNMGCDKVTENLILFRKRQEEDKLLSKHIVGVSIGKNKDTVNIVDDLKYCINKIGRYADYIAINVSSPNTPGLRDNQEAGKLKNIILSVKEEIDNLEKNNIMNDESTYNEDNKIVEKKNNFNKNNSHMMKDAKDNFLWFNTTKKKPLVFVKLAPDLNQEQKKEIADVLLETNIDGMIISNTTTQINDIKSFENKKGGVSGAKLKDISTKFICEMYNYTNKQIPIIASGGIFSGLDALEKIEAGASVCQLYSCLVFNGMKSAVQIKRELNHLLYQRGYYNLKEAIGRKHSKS

`C=CCC(OC(C)=O)[C@@H]1[C@@H](N(Cc2ccc(-c3cccc(C(F)(F)F)c3)o2)C(=O)c2ccc(C)cc2)c2cc(OCCCO)ccc2N1C(=O)Cc1ccc2ccccc2c1` (stereo not given in full): the z-score in assay [1] was 0.474; in [2], 0.9; in assay [3], 0.544; in assay [4], -0.886; in [5], 0.707; in assay [6], 2.75. Further, the z-score is 0.417 (inactive) in assay [7]; 1.01 in assay [8]; -0.554 in [9]; 0.379 (inactive) in assay [10]; 0.358 in assay [11]; -0.219 (inactive) in assay [12]. Also, the z-score was 0.837 (inactive) in [13]; -0.312 (inactive) in assay [15]; 0.476 (inactive) in assay [16]; -0.333 (inactive) in assay [17]; 0.409 (inactive) in [18]; 1.22 in assay [19]. In addition, the composite z-score in assay [14] was -0.802 (inactive); in assay [20], -0.0286.
On to `CCCCC(CC)C(O)C1C=CC2C(=O)N(Cc3ccccc3)C(=O)C2N1n1cnnc1` (stereo not given), for which the z-score in assay [1] was -0.682; in assay [2], -0.498; in [3], -0.391; in assay [4], -0.165; in assay [5] it was -0.208; in assay [6], -0.522. Further, the z-score in assay [7] was -1.48 (inactive); in [8], 0.447; in assay [9], 0.533; in assay [10], -0.56 (inactive); in assay [11] it was -0.661; in [12] it was 0.374 (inactive). For the same compound, the z-score in assay [13] is -0.763 (inactive); in assay [15], -0.445 (inactive); in [16], -0.666 (inactive); in assay [17] it was -1.03 (inactive); in assay [18], -1.46 (inactive); in assay [19], -1.01. The composite z-score is -0.495 (inactive) in assay [14] and 0.0228 in [20].
Consider `CC(C)C[C@@H]1NC(=O)[C@@H]2C[C@H](C(=O)NCc3ccc(F)cc3)[C@H](c3cccc(OCCO)c3)N2C1=O`, for which the z-score in assay [1] is 1.21; in [2] it was -0.613; in assay [3], 0.259; in assay [4] it was 1.04; in assay [5] it was 0.828; in assay [6], 1.9. Besides, the z-score in [7] was 0.0605 (inactive); in assay [8] it was -0.0212; in assay [9], -0.657; in assay [10] it was 0.234 (inactive); in assay [11] it was 0.137; in [12], -0.929 (inactive). Besides, the z-score in assay [13] was 0.279 (inactive); in [15], 0.475 (inactive); in assay [16], -0.694 (inactive); in assay [17], 1.46 (inactive); in assay [18], 1.48 (inactive); in assay [19] it was 0.919. In addition, the composite z-score in assay [14] was -1.26 (inactive); in assay [20], -0.052.
In the case of `CC(C)C(CO)N1C(=O)[C@@H]2C3C(=O)OCCC/C=C\[C@H]3OC23C=CCN(CCN2CCOCC2)C(=O)[C@@H]13` (stereo not given in full), the z-score in [1] was 1.12; in [2], -0.453; in assay [3] it was -0.66; in [4], 0.171; in [5], -0.378; in assay [6], -0.936. Besides, the z-score was -0.173 (inactive) in [7]; -0.759 in assay [8]; -0.359 in [9]; -0.702 (inactive) in assay [10]; -0.723 in [11]; 0.384 (inactive) in assay [12]. Besides, the z-score in assay [13] was -0.686 (inactive); in assay [15], 0.109 (inactive); in [16], -0.0505 (inactive); in [17], 1.01 (inactive); in [18], 0.566 (inactive); in assay [19] it was -0.586. The composite z-score in assay [14] was -3.09 (inactive); in assay [20], 0.0191.
In the case of `O=C1C[C@@](C(=O)NCC(F)(F)F)(c2ccc([N+](=O)[O-])cc2)[C@@H](c2ccc(CO)cc2I)N1C1CCCCC1`, the z-score in assay [1] was -0.0922; in [2] it was 0.665; in assay [3], -0.644; in assay [4], -2.28; in assay [5] it was -1.65; in assay [6] it was 0.548. The z-score is -0.226 (inactive) in assay [7]; -0.521 in assay [8]; -1.02 in assay [9]; 0.324 (inactive) in assay [10]; -0.0199 in assay [11]; -0.805 (inactive) in assay [12]. Besides, the z-score was 0.233 (inactive) in [13]; 0.609 (inactive) in [15]; 0.195 (inactive) in [16]; -0.218 (inactive) in assay [17]; -0.182 (inactive) in assay [18]; -0.589 in assay [19]. Moreover, the composite z-score in assay [14] is -0.277 (inactive); in assay [20], -0.0172.
Consider `COCCCNC(=O)[C@@H]1c2ccccc2C(=O)N(Cc2ccccc2Cl)[C@H]1c1ccc(CO)cc1`, for which the z-score in [1] is 0.897; in [2] it was -0.137; in assay [3] it was 1.84; in [4], 0.448; in assay [5], 1.28; in assay [6] it was 2.87. Besides, the z-score was 0.385 (inactive) in assay [7]; -0.21 in assay [8]; 0.418 in [9]; -0.028 (inactive) in assay [10]; -0.378 in [11]; -0.259 (inactive) in assay [12]. Besides, the z-score in assay [13] is 0.655 (inactive); in [15], 0.692 (inactive); in assay [16], -1.02 (inactive); in assay [17], 0.987 (inactive); in assay [18], 1.16 (inactive); in assay [19], 0.871. Besides, the composite z-score is -0.636 (inactive) in [14] and 0.78 in assay [20].
On to `Cc1ccc(S[C@]2(C(=O)O)CC(=O)N(C(C)C)[C@@H]2c2ccc(CO)cc2I)cc1`, for which the z-score in assay [1] was 2.14; in assay [2], 0.827; in assay [3], 1.65; in [4] it was -2.36; in assay [5] it was -0.902; in [6], 0.0957. For the same compound, the z-score in assay [7] is -0.386 (inactive); in [8], -0.527; in assay [9], -0.56; in assay [10] it was 0.667 (inactive); in assay [11], 0.975; in assay [12], -4.89 (inactive). The z-score in assay [13] was -1.66 (inactive); in [15], 0.953 (inactive); in assay [16], -2.76 (inactive); in assay [17], 0.818 (inactive); in [18], 1.42 (inactive); in [19], -1.58. Also, the composite z-score is -1.12 (inactive) in assay [14] and -0.122 in assay [20].
`CC#CC(=O)Oc1ccccc1C=CC(=O)OCC`: the z-score in [1] is -1.54; in assay [2], -0.228; in assay [3] it was -0.749; in [4], -3.27; in assay [5] it was -2.23; in assay [6] it was -0.739. In addition, the z-score is 0.161 (inactive) in [7]; 0.849 in assay [8]; -0.259 in assay [9]; 1.5 (inactive) in assay [10]; 1.86 in assay [11]; -10.4 (active) in assay [12]. In addition, the z-score in [13] is 0.302 (inactive); in assay [15], 1.21 (inactive); in assay [16], -1.34 (inactive); in assay [17], 0.23 (inactive); in [18] it was 0.51 (inactive); in assay [19], 0.485. Also, the composite z-score was -0.155 (inactive) in assay [14] and -0.162 in assay [20].
